Source: PubChem BioAssay (NCI)
Compounds without any hit were thinned out: in the full panel of roughly 83,000, 20% have a hit.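 Activity criterion: percent growth below 10, measured after cells in 96-well plates were exposed to a single compound concentration for 48 hours.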 The source made the active and inactive calls.

Each compound was assayed on SNB-75 CNS (assay: NCI-60 one-dose screen, 48 h (100 = growth as untreated, 0 = no growth, -100 = all killed)). Conditions: 10 µM unless noted.

Compound	growth
CCCCCCCC[C@@H]1N[C@@H](C(=O)OC)Cc2c1[nH]c1ccccc21	81.6% (inactive)
COC(=O)c1cc(N=C2NC(=O)/C(=C/C=C/c3ccccc3)S2)ccc1O	12.9% (inactive)
CSc1nnc(-c2cc3c([nH]c4ccccc43)c(-c3cccc(O)c3)n2)n1-c1ccccc1	5.14% (active)
Cc1ccc(-c2nc([P+](c3ccccc3)(c3ccccc3)c3ccccc3)c(S(=O)(=O)c3ccc(C)cc3)o2)cc1	-11.3% (active)
O=S(=O)(NCCNc1nccc(-c2c(-c3ccc(F)c(O)c3)nc3occn23)n1)c1ccc(Cl)cc1	85.2% (inactive)
COc1ccc2c(c1)c(-c1nc(-c3c[nH]c4ccncc34)cs1)cn2C	-97.5% (active)
CC(C)c1ccc(C(=O)Nc2nc3ccc(O)c(CN(C)C)c3s2)cc1	107% (inactive)
O=C1Nc2ccccc2/C1=C/c1nc2ccccc2c(=O)[nH]1	88.9% (inactive)
O=C(c1ccccc1)c1ccc(C2CCCCC2)cc1	97.5% (inactive)
C=CC(=O)N1CCN(c2cccc(Oc3nccc(Nc4nnc(-c5ccc(Br)cc5)s4)n3)c2)CC1	69.3% (inactive)
O=C1C(Cl)=C(Nc2ccc(S(=O)(=O)N3CCOCC3)cc2)C(=O)c2ccccc21	71.3% (inactive)
CCOC(=O)C1=C(C)NC(=O)NC1c1c(Cl)n(CCCl)c2ccccc12 (stereo not given)	85.4% (inactive)
CCCC/C=C/[C@@H]1C[C@H]1CCO	90.3% (inactive)
C=C(CBr)[C@@H]1CC[C@]2(C(=O)O)CC[C@]3(C)[C@H](CC[C@@H]4[C@@]5(C)CCC(=O)C(C)(C)[C@@H]5CC[C@]43C)[C@@H]12	98.7% (inactive)
CC/C=C\C[C@H](O)C/C=C1/C(=O)C=C[C@@H]1C/C=C\CCCC(=O)N(C)C	72.2% (inactive)
CNC(=O)c1[nH]cc(-c2ccc(OC)cc2)c1-c1cc(OC)c2c(c1OC)OCO2	66.9% (inactive)
O=C(/C=C/c1cccs1)Nc1ncc(Cc2ccccc2F)s1	-7.95% (active)
CCCn1cc2c(=O)nc3sc(Cc4ccccc4)c(C)n3c2n1	97.6% (inactive)
CCC(C)N(CCNc1cc(OC)cc2cccnc12)CC(C)C (stereo not given)	109% (inactive)
C1CCC([PH+](C2CCCCC2)C2CCCCC2[PH+](C2CCCCC2)C2CCCCC2)CC1.[Au].[CH-]1CCCCC1C1CCCC[N-]1 (stereo not given)	-31.8% (active)

Compound	growth
O=C1/C(=C/c2ccccc2Br)COc2ccc(O)cc21	89.3% (inactive)
O=C(Nc1ccccc1O)c1ccc(CNC(=O)c2sccc2Nc2ccnc(C(F)(F)F)c2)cc1	36.9% (inactive)
N#Cc1c(-c2ccc(Cl)cc2)nc(NN2C(=O)c3ccccc3C2=O)nc1N1CCOCC1	84.6% (inactive)
O=C(OC(CO)C(=O)NC12CC3CC(CC(C3)C1)C2)c1ccc(Cl)cc1 (stereo not given)	102% (inactive)
COc1ccc(/C=N/C2=C(C#N)C(c3ccccc3)c3ccc4ccccc4c3O2)cc1 (stereo not given)	15.5% (inactive)
CC(C)c1ccc(C(=O)Nc2sc3c(c2C(N)=O)CCC(=O)C3)cc1	-88.2% (active)
N=C(N)c1ccc(-c2ccc(-c3ccc(Cl)cc3Cl)s2)cc1	88.5% (inactive)
O=C(/C=C/c1cccc(Cl)c1)c1ccc(Nc2nc(Nc3ccc(F)cc3)nc(Nc3ccc(Cl)cc3)n2)cc1	95.7% (inactive)
COc1c(B(O)O)cccc1-c1nc2c(F)cc3[nH]ncc3c2c2c1CCCC2	-87.8% (active)
N#Cc1ccc(O)c(C2=NCC(c3ccccc3)O2)c1 (stereo not given)	74.9% (inactive)
COC(=O)c1nc(-c2ccccc2)oc1S(=O)(=O)Cc1ccccc1	84.8% (inactive)
OCCn1cc(-c2nc(-c3c[nH]c4ncccc34)cs2)c2cc(F)ccc21	72.5% (inactive)
O=[N+]([O-])c1cccc(-c2nc3cc4nc5ccccc5[nH]c4cc3n2)c1	101% (inactive)
CN(C)c1ccc(C(=O)OCCCCCCl)cc1	78.4% (inactive)
CC(C)COc1nc2c(c(=O)n(C)c(=O)n2C)n1C	82.4% (inactive)
Nc1nc(-c2ccc(Cl)cc2)nc2c1sc(=S)n2-c1ccccc1	-30.5% (active)
Cc1ccc(NC(=O)c2sc3nc(C)c(Br)c(C)c3c2N)cc1	20.9% (inactive)
Cc1cc(N2CCCCC2)cc(C)c1-c1csc(NC(=O)c2ccncc2)n1	55.7% (inactive)
CCN1C(=S)N(c2ccccc2)C2C1NN=c1s/c(=C3\C(=O)N(C(C)C)c4ccccc43)c(=O)n12 (stereo not given)	61% (inactive)
O=C(N(c1ccccc1)c1ccccc1)n1cc(I)c2nc(Cl)nc(Cl)c21	35.1% (inactive)

Each compound was assayed on SNB-19 CNS in the same assay as above. Conditions: 10 µM unless noted.

Compound	growth
CCCCCCCC[C@@H]1N[C@@H](C(=O)OC)Cc2c1[nH]c1ccccc21	96.6% (inactive)
COC(=O)c1cc(N=C2NC(=O)/C(=C/C=C/c3ccccc3)S2)ccc1O	30.4% (inactive)
CSc1nnc(-c2cc3c([nH]c4ccccc43)c(-c3cccc(O)c3)n2)n1-c1ccccc1	38.6% (inactive)
Cc1ccc(-c2nc([P+](c3ccccc3)(c3ccccc3)c3ccccc3)c(S(=O)(=O)c3ccc(C)cc3)o2)cc1	53.5% (inactive)
O=S(=O)(NCCNc1nccc(-c2c(-c3ccc(F)c(O)c3)nc3occn23)n1)c1ccc(Cl)cc1	101% (inactive)
COc1ccc2c(c1)c(-c1nc(-c3c[nH]c4ccncc34)cs1)cn2C	-58.9% (active)
CC(C)c1ccc(C(=O)Nc2nc3ccc(O)c(CN(C)C)c3s2)cc1	97.9% (inactive)
O=C1Nc2ccccc2/C1=C/c1nc2ccccc2c(=O)[nH]1	95.5% (inactive)
O=C(c1ccccc1)c1ccc(C2CCCCC2)cc1	86.7% (inactive)
C=CC(=O)N1CCN(c2cccc(Oc3nccc(Nc4nnc(-c5ccc(Br)cc5)s4)n3)c2)CC1	57.3% (inactive)
O=C1C(Cl)=C(Nc2ccc(S(=O)(=O)N3CCOCC3)cc2)C(=O)c2ccccc21	96.9% (inactive)
CCOC(=O)C1=C(C)NC(=O)NC1c1c(Cl)n(CCCl)c2ccccc12 (stereo not given)	100% (inactive)
CCCC/C=C/[C@@H]1C[C@H]1CCO	96.3% (inactive)
C=C(CBr)[C@@H]1CC[C@]2(C(=O)O)CC[C@]3(C)[C@H](CC[C@@H]4[C@@]5(C)CCC(=O)C(C)(C)[C@@H]5CC[C@]43C)[C@@H]12	78.7% (inactive)
CC/C=C\C[C@H](O)C/C=C1/C(=O)C=C[C@@H]1C/C=C\CCCC(=O)N(C)C	27.1% (inactive)
CNC(=O)c1[nH]cc(-c2ccc(OC)cc2)c1-c1cc(OC)c2c(c1OC)OCO2	93.9% (inactive)
O=C(/C=C/c1cccs1)Nc1ncc(Cc2ccccc2F)s1	28.9% (inactive)
CCCn1cc2c(=O)nc3sc(Cc4ccccc4)c(C)n3c2n1	98% (inactive)
CCC(C)N(CCNc1cc(OC)cc2cccnc12)CC(C)C (stereo not given)	94.3% (inactive)
C1CCC([PH+](C2CCCCC2)C2CCCCC2[PH+](C2CCCCC2)C2CCCCC2)CC1.[Au].[CH-]1CCCCC1C1CCCC[N-]1 (stereo not given)	-96.6% (active)

Compound	growth
O=C1/C(=C/c2ccccc2Br)COc2ccc(O)cc21	75% (inactive)
O=C(Nc1ccccc1O)c1ccc(CNC(=O)c2sccc2Nc2ccnc(C(F)(F)F)c2)cc1	68.9% (inactive)
N#Cc1c(-c2ccc(Cl)cc2)nc(NN2C(=O)c3ccccc3C2=O)nc1N1CCOCC1	94.1% (inactive)
O=C(OC(CO)C(=O)NC12CC3CC(CC(C3)C1)C2)c1ccc(Cl)cc1 (stereo not given)	98.8% (inactive)
COc1ccc(/C=N/C2=C(C#N)C(c3ccccc3)c3ccc4ccccc4c3O2)cc1 (stereo not given)	24.6% (inactive)
CC(C)c1ccc(C(=O)Nc2sc3c(c2C(N)=O)CCC(=O)C3)cc1	13% (inactive)
N=C(N)c1ccc(-c2ccc(-c3ccc(Cl)cc3Cl)s2)cc1	10.9% (inactive)
O=C(/C=C/c1cccc(Cl)c1)c1ccc(Nc2nc(Nc3ccc(F)cc3)nc(Nc3ccc(Cl)cc3)n2)cc1	118% (inactive)
COc1c(B(O)O)cccc1-c1nc2c(F)cc3[nH]ncc3c2c2c1CCCC2	6.94% (active)
N#Cc1ccc(O)c(C2=NCC(c3ccccc3)O2)c1 (stereo not given)	46% (inactive)
COC(=O)c1nc(-c2ccccc2)oc1S(=O)(=O)Cc1ccccc1	96.2% (inactive)
OCCn1cc(-c2nc(-c3c[nH]c4ncccc34)cs2)c2cc(F)ccc21	79.5% (inactive)
O=[N+]([O-])c1cccc(-c2nc3cc4nc5ccccc5[nH]c4cc3n2)c1	102% (inactive)
CN(C)c1ccc(C(=O)OCCCCCCl)cc1	95.6% (inactive)
CC(C)COc1nc2c(c(=O)n(C)c(=O)n2C)n1C	99.9% (inactive)
Nc1nc(-c2ccc(Cl)cc2)nc2c1sc(=S)n2-c1ccccc1	37.9% (inactive)
Cc1ccc(NC(=O)c2sc3nc(C)c(Br)c(C)c3c2N)cc1	66.3% (inactive)
Cc1cc(N2CCCCC2)cc(C)c1-c1csc(NC(=O)c2ccncc2)n1	59.8% (inactive)
CCN1C(=S)N(c2ccccc2)C2C1NN=c1s/c(=C3\C(=O)N(C(C)C)c4ccccc43)c(=O)n12 (stereo not given)	81.9% (inactive)
O=C(N(c1ccccc1)c1ccccc1)n1cc(I)c2nc(Cl)nc(Cl)c21	46.8% (inactive)
